HSF1 activator: increases HSF-1 driven luciferase reporter signal; NIH3T3-HGL HSF-1 luciferase reporter, MG132, 8 h; 100% = twice DMSO control signal; activation, % at 9 µM; 300,000 compounds, 1.7% hits; AID 504408;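 active = mean replicate activation of at least 50% with a set share of replicates each reaching 50%; inconclusive = only one of those two conditions met; inactive = mean below 50% and too few replicates reaching it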;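 note: 0% = median of the neutral control wells and 100% = twice that signal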
TROY signal inh: inhibitors of TROY-dependent NF-kB signaling. Q293 LMP1-TROYcd NF-kB luciferase reporter, 4 h. inhibition, % at 10 µM. 360,000 compounds, 0.98% hits. AID 1347056;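 active = compounds whose plate-normalised and pattern-corrected inhibition of the luciferase reporter signal at the single screening dose is 50% or more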
LMP1 NFkB inh: Epstein-Barr LMP1 NF-kappaB reporter inhibition | inhibition, % at 12.5 µM | AID 504558 | 350,000 compounds, 0.69% hits | LMP1-induced NF-kappaB luciferase reporter cells, luminescence; in the data active = inhibition above about 41%; inconclusive = no clear call, values can overlap the other calls;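 note: 0% = neutral control wells and 100% = reference inhibitor control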
TWEAK-Fn14 inh: TWEAK-Fn14 signaling inhibition. 360,000 compounds, 2% hits. inhibition, % at 10 µM. TWEAK-stimulated Fn14 reporter cells, luciferase luminescence, 8 h; in the data active = inhibition above about 50%
HSP90 refold inh: blocks HSP90-mediated luciferase refolding in reticulocyte lysate. Rabbit reticulocyte lysate, luciferase refolding luminescence, 3 h. inhibition, % at 5.6 µM. 290,000 compounds, 0.91% hits. AID 1789;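 active = inhibition above the screen-wide mean plus 3 SD, computed separately per campaign, cut at about 16% in these data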;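 note: 0% = DMSO wells and 100% = 60 µM geldanamycin wells; inhibitors lower the luminescence because luciferase stays unfolded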
HSF1 inhib: HSF1 inhibition; activity change, negative = inhibition, % at 7.5 µM (by protocol); NIH3T3-HGL HSE-luciferase, MG132-induced, luminescence 8 h; stronger effect = lower value; AID 2098; 300,000 compounds, 0.77% hits;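 active = more than half of replicate wells show activity change below -50%, luminescence cut by over half; inconclusive = some wells, but at most half, below -50%; inactive = no replicate well below -50%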;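 note: luciferase reports HSF-1 transcriptional activity via heat shock element; 0% = median of DMSO wells and -100% = zero luminescence signal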
* hit, by the source's call; ? = inconclusive; . = not tested or not shown. The list is not random: actives were taken first. Their share in the collection is about 4.7%.

SMILES	HSF1 activator	TROY signal inh	LMP1 NFkB inh	TWEAK-Fn14 inh	HSP90 refold inh	HSF1 inhib
N#CC(C#N)=C(Nc1ccc(F)cc1)SCc1cccc(F)c1	32	53*	18	49	3	8
COc1ccc(-c2cccc(-c3cc(=O)oc4cc(OC)cc(OC)c34)c2)cc1	.	20	-14	5	.	.
COc1ccc([C@@H]2C[C@H]3[C@@H](CN2S(=O)(=O)c2ccccc2)C(=O)C[C@@H](c2ccc(OC)cc2)N3S(=O)(=O)c2ccccc2)cc1	.	0	.	-13	.	.
c1coc(CN(Cc2cccs2)Cc2nnnn2C2CCCCC2)c1	17	10	-9	51*	-3	10
O=C(CC[C@H]1O[C@@H](n2ccc(=O)[nH]c2=O)[C@H](O)[C@@H]1O)N[C@H](Cc1ccccc1)C(=O)NC1CCCCC1	.	4	.	0	.	.
Cc1ccc(O)c(NC(=O)c2onc(C)c2Cl)c1	155*	-38	-20	10	0	98
Cc1ccc(NC(=O)c2cc(-n3cnnc3)ccc2Cl)cc1	1	-20	-2	-15	0	-10
COc1cc(CNC(=O)Nc2nnc([C@H]3C[C@H](O)[C@@H](CO)O3)s2)cc(OC)c1OC	.	-8	.	6	.	.
O=C(OCC12CC3CC(CC(C3)C1)C2)c1ccc(NCc2cc(O)ccc2O)cc1	.	-6	4	103*	.	.
CCOc1ccccc1/C=N/n1nnnc1N	17	-10	9	74*	3	4
COc1ccccc1Cn1c(=O)c2ccccc2n2c(SCc3csc(C)n3)nnc12	0	-10	1	-8	0	10
COc1cc2nc(NC(=O)c3ccco3)sc(=O)c2cc1OC	30	-5	42*	71*	-3	13
Oc1cc(-c2ccncc2)cc2cccnc12	.	5	-3	60*	.	.
FC(F)(F)Oc1ccc(Nc2nc3ccccc3o2)cc1	78*	-27	-38	-27	7	45
CCOc1ccc(NCc2nc3ccccc3n2CCOc2ccccc2)cc1	-61	15	-10	31	2	-52*
COc1cccc(-c2cc(CNC(=O)[C@H]3O[C@@H](n4cnc5c(N)ncnc54)[C@H](O)[C@@H]3O)no2)c1	.	-3	.	-8	.	.
Nn1c(SCc2ccc(Br)cc2)nnc1-c1cccnc1	6	-10	3	11	2	4
Cc1cc(C(=O)c2ccc(C(C)(C)C)cc2)c(NC(=O)CCl)s1	94*	-8	-1	-8	-2	44
NC(CS(=O)O)C(=O)O (stereo not given)	-17	12	3	2	.	-3
C[C@@H]1CN([C@@H](C)CO)C(=O)CCCn2cc(nn2)CO[C@H]1CN(C)S(=O)(=O)c1ccc(C#N)cc1	.	-11	4	-9	.	.
Cc1cc2nc(NC(=O)C3(C)CCN3C(=O)C(C)C)[nH]c2cc1C (stereo not given)	.	-22	.	-4	.	.
CCCn1nnc2ccccc2c1=O	11	1	-5	6	4	-5
Cc1cccc(C)c1NC(=O)C(c1ccccc1)N1CCC(Cc2ccccc2)CC1 (stereo not given)	.	28	.	15	.	.
COc1ccc(CCNC(=O)CN(c2ccccc2OC)S(C)(=O)=O)cc1OC	-2	14	-5	3	2	-4
CC1CCN(C(=O)CCC(=O)Nc2ccc([N+](=O)[O-])cc2)CC1	.	-10	-7	5	.	.
SMILES	HSF1 activator	TROY signal inh	LMP1 NFkB inh	TWEAK-Fn14 inh	HSP90 refold inh	HSF1 inhib
O=C(c1cc(Cl)ccc1Cl)N1CCN(c2ccccn2)CC1	22	14	-6	13	1	2
Cc1ccc(CSC2=Nc3ccccc3C3=NC(=O)CN23)cc1	41	-44	-11	-21	-3	40
Cc1ccc(NC(=O)c2cccc(NC(=O)/C=C/c3ccco3)c2)cc1C	73*	-48	-48	21	1	40
CC1CCc2c(sc(NC(=O)CSc3nc(N)cc(=O)[nH]3)c2C(N)=O)C1 (stereo not given)	.	53*	6	67*	.	.
CC(=O)N(C)C1=C(O)c2ccccc2C(=O)C1=O	-92	23	4	3	8	-90*
O=C(/C=C/c1ccccc1)NC(NC(=S)Nc1cccc(O)c1)C(Cl)(Cl)Cl (stereo not given)	17	47	6	56*	3	8
O=C(Nc1nc2ccc(Br)cc2s1)c1ccco1	47	-28	-12	46	3	14
Cc1nonc1OCCNCCNc1ccc([N+](=O)[O-])cc1Cl	77*	-2	8	-16	-1	36
O=[N+]([O-])c1ccc(/C=[N+](\[O-])[C@@H]2CCCC[C@@H]2/[N+]([O-])=C/c2ccc([N+](=O)[O-])o2)o1	71*	-10	-25	-3	7	50
O=C(NCc1ccc(F)cc1)c1cc(C2CCCCN2S(=O)(=O)c2cccs2)on1 (stereo not given)	.	10	.	-12	.	.
CCn1c2ccccc2c2cc(/C=N/NC(=O)c3ccccc3C)ccc21	7	11	87*	13	-1	-9
Cc1ccc(C(=O)O)cc1-n1c(C)cc(C=O)c1C	-5	17	5	2	0	-5
Cc1cc(N/N=C\c2ccccc2)nc(-c2ccccc2O)n1	5	-16	-22	46	-1	14
O=C(Nc1nc(OCCN2CCCC2=O)cnc1/C=C\c1ccccc1)c1cc2ccccc2s1	.	10	.	8	.	.
Cc1ccc(C=NNC(=O)c2cc(-c3cccnc3)nc3ccccc23)o1	.	3	-7	-8	.	.
O=C(Nc1cnn(Cc2ccc(F)cc2)c1)c1cc(-c2ccco2)on1	-66	-9	13	-36	-3	-54*
O=C(OCC(=O)N1CCc2ccccc21)c1ccccc1[N+](=O)[O-]	.	50	-33	60*	.	.
O=C(Nc1ccccc1C(=O)Nc1nnc(C(F)(F)F)s1)c1ccccc1	-7	59*	8	87*	3	-8
Cc1ccc(-n2ncc(N(C)C)c(Cl)c2=O)cc1	44	22	12	55*	14	17
COc1ccccc1N1CCN(C(=S)Nc2ccc(F)cc2)CC1	-75	53*	22	37	13	-73*
COc1ccc(C)cc1S(=O)(=O)N(CC(=O)Nc1cc([N+](=O)[O-])ccc1C)c1ccc(C)c(C)c1	9	1	49*	10	-1	11
COc1ccc(OC)c(NC(=O)c2cnc3ccccn3c2=O)c1	.	.	.	.	-1	.
CCOC(=O)Cc1cnc(NC(=O)NC(C(=O)OCC)(c2ccccc2)C(F)(F)F)s1 (stereo not given)	113*	-27	-4	-3	-2	52
N#Cc1nc(-c2cccs2)oc1NCc1ccc(Cl)cc1	63*	-19	0	-3	-5	16
O=c1[nH]n(CC2COC3(CCCCC3)O2)c(=O)c2ccccc12 (stereo not given)	63*	-38	0	-23	-1	39
O=C(Nc1cccc(O)c1)C(=O)Nc1ccccn1	46	39	1	76*	37*	29
